Potency data for 23 compounds are collected here from PubChem BioAssay (NCATS).

Molecules are shown by their SMILES. Inconclusive results are not listed. Active and inactive are the calls of the source. The call rests on the fitted dose curve; in most records, active means well fitted curve in the direction sought with a large enough effect; inconclusive means small, poorly fitted or top-dose-only effect, or another doubt; inactive means no such curve, though single readings can be large; an effect the other way counts as inactive or inconclusive. Non-standard residues stand in square brackets, D forms with d. Residues, ends and D or L forms follow the SMILES beside them. *: point of attachment. Sta = CC(C)C[C@H](N)[C@@H](O)CC(=O)O; Isovaleryl = CC(C)CC(=O)*

The nature of experiment [1]: Quantitative High-Throughput drug screen in 47 multiple myeloma cell lines against the NCATS MIPE library collection: XG1_PLB cell viability assay (AID 1919866). Further: nearly all actives have a fitted effect of over 35% in size. In short, it runs like this: (§1)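 ATP-based CellTiter-Glo luminescence after 48 h drug exposure (37 °C, 5% CO2) of 500 myeloma cells per well. DMSO-only wells set 100% viability, media-only wells 0%; MIPE 4.0 library added by pin tool.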

The nature of experiment [2]: Quantitative High-Throughput drug screen in 47 multiple myeloma cell lines against the NCATS MIPE library collection: VP6_DJ cell viability assay (AID 1919867). Further: nearly all actives have a fitted effect of over 40% in size. In outline:
as §1

The nature of experiment [3]: Quantitative High-Throughput drug screen in 47 multiple myeloma cell lines against the NCATS MIPE library collection: UTMC2_PLB cell viability assay (AID 1919868). Further: nearly all actives have a fitted effect of over 55% in size. In short, it runs like this:
as §1

A short description of experiment [4]: Quantitative High-Throughput drug screen in 47 multiple myeloma cell lines against the NCATS MIPE library collection: PE2_PLB cell viability assay (AID 1919869). Further: nearly all actives have a fitted effect of over 35% in size. In short, it runs like this: as §1
Experiment [5] can be described thus: Quantitative High-Throughput drug screen in 47 multiple myeloma cell lines against the NCATS MIPE library collection: PCM6_Riken cell viability assay (AID 1919870). Further: nearly all actives have a fitted effect of over 30% in size. In outline:
as §1

Experiment [6] in a line: Quantitative High-Throughput drug screen in 47 multiple myeloma cell lines against the NCATS MIPE library collection: OPM2_DSMZ cell viability assay (AID 1919872). Further: nearly all actives have a fitted effect of over 30% in size. In outline: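 Approved and investigational drugs from MIPE 4.0 were added by pin tool to 500 cells per well. After 48 hours at 37C, ATP-based CellTiter-Glo luminescence indicated remaining viability.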
Experiment [7] in a line: Quantitative High-Throughput drug screen in 47 multiple myeloma cell lines against the NCATS MIPE library collection: KMS28BM_JCRB cell viability assay (AID 1919874). Further: nearly all actives have a fitted effect of over 35% in size. In short, it runs like this: as §1
Experiment [8] is described as follows: Quantitative High-Throughput drug screen in 47 multiple myeloma cell lines against the NCATS MIPE library collection: KMS11_JCRBsus cell viability assay (AID 1919873). Further: nearly all actives have a fitted effect of over 50% in size. In outline:
as §1

A short description of experiment [9]: Quantitative High-Throughput drug screen in 47 multiple myeloma cell lines against the NCATS MIPE library collection: RPMI8226_ATCC cell viability assay (AID 1919871). Further: nearly all actives have a fitted effect of over 30% in size. In outline: as §1
Experiment [10] deals with Cytochrome P450 3A4 (Homo sapiens) (UniProt P08684). The experiment can be described thus: qHTS for inhibitors of CYP3A4 against the NCATS DSHEA and TCM libraries (AID 1919971). The note with it: recombinant CYP3A4 enzyme activity, luminescence qHTS. In short, it runs like this:
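Each CYP isoform and its pro-luciferin substrate, at isoform-specific final concentrations, were preincubated 15 min at RT with substances. NADPH regeneration solution (1x) started a 30-45 min reaction, and P450-Glo luminescence was read.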
A general note: qHTS replaces the single test concentration by a dilution series.
Potency means the concentration at half of the fitted maximal effect.

Chain of Cytochrome P450 3A4 (Homo sapiens) (P08684 whole entry, looked up, canonical isoform): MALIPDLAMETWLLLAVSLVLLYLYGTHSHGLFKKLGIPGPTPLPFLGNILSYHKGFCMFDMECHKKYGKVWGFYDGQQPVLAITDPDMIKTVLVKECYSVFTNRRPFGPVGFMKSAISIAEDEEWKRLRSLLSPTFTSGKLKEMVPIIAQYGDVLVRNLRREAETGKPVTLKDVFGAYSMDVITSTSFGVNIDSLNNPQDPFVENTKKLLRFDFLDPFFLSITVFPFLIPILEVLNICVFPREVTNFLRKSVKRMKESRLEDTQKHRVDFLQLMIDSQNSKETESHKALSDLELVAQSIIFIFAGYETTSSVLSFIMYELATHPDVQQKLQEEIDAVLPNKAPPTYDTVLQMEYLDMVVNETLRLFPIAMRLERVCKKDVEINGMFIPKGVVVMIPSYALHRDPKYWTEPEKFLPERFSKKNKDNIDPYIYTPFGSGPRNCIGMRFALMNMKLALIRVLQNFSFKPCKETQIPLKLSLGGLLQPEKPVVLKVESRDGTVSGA

Consider `O=C(CCc1ccc(O)cc1)c1c(O)cc(O)cc1O`, for which the Potency in experiment [1] was 0.132 µM (active); in experiment [2], 0.418 µM (active); in experiment [3], 0.332 µM (active); in experiment [4], 5.26 µM (active); in experiment [5], 0.235 µM (active); in experiment [6] it was 3.32 µM (active). Also, in experiment [7], the Potency entry was “inactive”.

On to `Nc1nc(N)c(N=O)c(OCC2CCCCC2)n1`, for which the Potency in experiment [1] was 4.69 µM (active); in [2], 2.96 µM (active); in experiment [3], 5.26 µM (active); in experiment [4], 9.35 µM (active); in [5], 5.26 µM (active); in [8], 6.62 µM (active). The Potency in experiment [7] is 16.6 µM (active).

For the compound `N[C@@H](Cc1cc(I)c(Oc2cc(I)c(O)c(I)c2)c(I)c1)C(=O)O`, the Potency result in experiment [1], in experiment [2], in [4], in [5], in [9] and in experiment [6] was “inactive” in each case. The Potency entry in experiment [8] and in experiment [7] was “inactive” throughout.

With `NC(=NCc1ccccc1)NC(=O)c1nc(Cl)c(N)nc1N`, the Potency in experiment [1] is 2.64 µM (active); in experiment [2] it was 7.43 µM (active); in experiment [4], 9.35 µM (active); in experiment [5] it was 4.69 µM (active). Moreover, the Potency result in experiment [3], in [9], in experiment [6], in experiment [8] and in experiment [7] was “inactive” in each case.

In the case of `Oc1ccc2ccccc2c1SSc1c(O)ccc2ccccc12`, the Potency in experiment [1] is 11.8 µM (active); in experiment [2], 16.6 µM (active); in [4], 7.43 µM (active); in [5], 13.2 µM (active); in experiment [9], 26.4 µM (active); in experiment [6] it was 20.9 µM (active). Moreover, the Potency in [8] is 13.2 µM (active); in experiment [7] it was 23.5 µM (active).

For the compound `O=C(NCC1CCCCN1)c1cc(OCC(F)(F)F)ccc1OCC(F)(F)F` (stereo not drawn), the Potency in [1] is 3.32 µM (active); in experiment [2] it was 3.72 µM (active); in experiment [4] it was 9.35 µM (active); in [5] it was 4.69 µM (active); in experiment [8] it was 23.5 µM (active); in experiment [7], 18.7 µM (active).

Regarding `COC(=O)C1=C(C)NC(C)=C(C(=O)OCCCN2CCC(c3ccccc3)(c3ccccc3)CC2)C1c1cccc([N+](=O)[O-])c1` (stereo not drawn), the Potency entry in experiment [1], in experiment [2], in [3], in [4], in experiment [5] and in [6] was “inactive” throughout. Further, the Potency result in [8] and in experiment [7] was “inactive” in each case.

`Cc1cc(O)c2c(c1)C(=O)c1cc(O)cc(O)c1C2=O`: the Potency entry in experiment [1], in [2], in [3], in experiment [6], in experiment [8] and in experiment [7] was “inactive” throughout. Also, the Potency was 23.5 µM (active) in [9] and 10 µM (active) in experiment [10].

For the compound `CCC1=C(C)CN(C(=O)NCCc2ccc(S(=O)(=O)NC(=O)NC3CCC(C)CC3)cc2)C1=O` (stereo not drawn), the Potency entry in experiment [1], in experiment [2], in experiment [4], in experiment [5], in [9] and in experiment [6] was “inactive” each time. Also, the Potency result in experiment [8] and in experiment [7] was “inactive” throughout.

For the compound `COCCCOc1ccnc(CS(=O)c2nc3ccccc3[nH]2)c1C` (stereo not drawn), the Potency entry in [1], in experiment [4], in experiment [5], in experiment [9], in [6] and in experiment [8] was “inactive” throughout. In addition, the Potency result in experiment [7] is “inactive”. The Potency in [2] is 4.69 µM (active).

`Cc1cc2cc3c(C)cc(=O)oc3c(C)c2o1`: the Potency was 18.7 µM (active) in experiment [1], 23.5 µM (active) in experiment [2], 20.9 µM (active) in [4] and 20.9 µM (active) in experiment [5]. Also, the Potency result in [6] and in [7] was “inactive” each time.

With `COc1cc(Nc2c(C#N)cnc3cc(OCCCN4CCN(C)CC4)c(OC)cc23)c(Cl)cc1Cl`, the Potency in experiment [1] was 2.96 µM (active); in experiment [2], 1.05 µM (active); in experiment [3] it was 0.526 µM (active); in experiment [4] it was 3.72 µM (active); in [5] it was 1.87 µM (active); in experiment [8], 18.7 µM (active). The Potency in experiment [7] was 18.7 µM (active).

`c1ccc2[nH]c(-c3cscn3)nc2c1`: the Potency result in experiment [1], in experiment [2], in [4], in experiment [5], in [6] and in experiment [8] was “inactive” each time. In experiment [7], the Potency entry was “inactive”.

Take `O=c1ccc2ccc(O)c(O)c2o1`: the Potency is 4.18 µM (active) in [1], 11.8 µM (active) in experiment [2], 13.2 µM (active) in experiment [4] and 13.2 µM (active) in experiment [5]. Further, the Potency result in experiment [6], in experiment [8] and in [7] was “inactive” in each case.

Turning to `Cc1nc(Nc2ncc(C(=O)Nc3c(C)cccc3Cl)s2)cc(N2CCN(CCO)CC2)n1`, the Potency in experiment [1] was 16.6 µM (active); in [2], 0.0662 µM (active); in experiment [4], 3.32 µM (active); in experiment [5] it was 5.26 µM (active); in experiment [8] it was 14.8 µM (active).

Take `O=C(NOCC1CC1)c1ccc(F)c(F)c1Nc1ccc(I)cc1Cl`: the Potency is 11.8 µM (active) in [1]; 4.69 µM (active) in experiment [2]; 13.2 µM (active) in experiment [3]; 6.62 µM (active) in [4]; 14.8 µM (active) in experiment [5]; 20.9 µM (active) in experiment [8]. In addition, in experiment [7], the Potency was 26.4 µM (active).

As for `C[C@H](Cc1ccc(O)c(O)c1)[C@@H](C)Cc1ccc(O)c(O)c1`, the Potency in [1] was 20.9 µM (active); in experiment [2] it was 16.6 µM (active); in experiment [4], 11.8 µM (active); in [5], 18.7 µM (active); in [9], 10.5 µM (active); in experiment [6] it was 18.7 µM (active). Besides, the Potency in [8] was 18.7 µM (active); in experiment [7], 23.5 µM (active).

On to `O=c1c(O)c(-c2ccc(O)cc2O)oc2cc(O)cc(O)c12`, for which, in [1], the Potency was 0.833 µM (active). The Potency result in experiment [5], in experiment [9], in [6], in [8] and in experiment [7] was “inactive” throughout.

For the compound `COc1cc2c(cc1OC)C1CC(=O)C(CC(C)C)CN1CC2` (stereo not drawn), the Potency result in experiment [1], in [4], in experiment [8] and in [7] was “inactive” in each case.

As to `CC(C)c1ccc2oc3nc(N)c(C(=O)O)cc3c(=O)c2c1`, the Potency entry in experiment [1], in [4], in [5], in [9], in [8] and in [7] was “inactive” throughout.

With `COc1cc(OC)c(C(=O)CCCN2CCCC2)c(OC)c1`, the Potency result in experiment [1], in experiment [4], in experiment [6] and in experiment [8] was “inactive” each time.

In the case of `CC(C)CC(=O)N[C@H](C(=O)N[C@H](C(=O)N[C@@H](CC(C)C)[C@@H](O)CC(=O)N[C@@H](C)C(=O)N[C@@H](CC(C)C)[C@@H](O)CC(=O)O)C(C)C)C(C)C` (Isovaleryl-VV[Sta]A[Sta]-OH), the Potency in experiment [1] was 16.6 µM (active). For the same compound, the Potency entry in experiment [4], in experiment [6], in [8] and in [7] was “inactive” throughout.

As to `O=C1NC(=O)C(c2ccccc2[N+](=O)[O-])=C1Nc1ccc(O)c(Cl)c1`, the figures for the Potency in [1] and in [5] were 8.33 µM (active) and 18.7 µM (active), respectively. Also, the Potency result in experiment [3] and in experiment [6] was “inactive” in each case.
